Laboratory results reported in the supplement of paper PMC8285479.
Structures can show the parent of a compound that is named as a salt. ± gives the standard deviation of the averaged measurements. Whole data set: some 1,900 compounds, median “normalised cell viability (NPI; 0 = phenylarsine oxide control, 1 = DMSO control)” near 1, cut for the lowest 2% near 0.039. The list comes from a sample in which the lowest values are over-represented; it also holds similar structures and randomly drawn compounds.

Tested on: NCI-H1944
Experiment: normalised cell viability (NPI; 0 = phenylarsine oxide control, 1 = DMSO control) (fraction of DMSO control); NCI-H1944 is a non-small cell lung cancer line; higher = more viable cells (less compound toxicity)
Conditions: 6 days
[1] = glucocorticoid arm: hydrocortisone 2.75 uM co-treatment, compound 1 µM
[2] = glucocorticoid arm: hydrocortisone 2.75 uM co-treatment, compound 5 µM
[3] = glucocorticoid arm: hydrocortisone 2.75 uM pre-treated 2 days and continued, compound 1 µM
[4] = glucocorticoid arm: hydrocortisone 2.75 uM pre-treated 2 days and continued, compound 5 µM
[5] = glucocorticoid arm: vehicle, compound 1 µM
[6] = glucocorticoid arm: vehicle, compound 5 µM
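Further: CTB read-out in 384-well plates, triplicate wells, NPI normalised per plate against 1 µM phenylarsine oxide (0) and 0.1% DMSO (1) controls.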

| Structure (SMILES) | normalised cell viability [1] | normalised cell viability [2] | normalised cell viability [3] | normalised cell viability [4] | normalised cell viability [5] | normalised cell viability [6] |
| --- | --- | --- | --- | --- | --- | --- |
| O=C(O)C1CCNCC1 [Isonipecotic acid] | 1.003 ± 0.0058 | 1.02 ± 0.017 | 1.01 ± 0.018 | 1.04 ± 0.07 | 0.9937 ± 0.0015 | 1.001 ± 0.0078 |
| Cc1ccccc1/C=C/C1=NCCN1 [Metrazoline oxalate] | 0.9993 ± 0.0011 | 1.002 ± 0.0072 | 1.01 | 0.987 ± 0.017 | 0.995 ± 0.007 | 1.002 ± 0.0076 |
| CN(N=O)C(=O)N[C@@H]1[C@@H](O)[C@H](O)[C@@H](CO)O[C@@H]1O [Streptozocin] | 1 ± 0.014 | 1.03 ± 0.015 | 1.001 ± 0.0081 | 1.04 ± 0.01 | 0.9943 ± 0.0051 | 1 |
| COCC(=O)O[C@]1(CCN(C)CCCc2nc3ccccc3[nH]2)CCc2cc(F)ccc2[C@@H]1C(C)C [Mibefradil dihydrochloride] | 0.977 ± 0.011 | 0.0303 ± 0.012 | 1 ± 0.015 | 0.827 ± 0.24 | 0.9887 ± 0.0031 | 0.00844 ± 0.014 |
| CC(C)[C@H]1c2ccc(F)cc2CC[C@@]1(CCN(C)CCCc1nc2ccccc2[nH]1)OC(=O)C1CC1 | 0.9943 ± 0.0051 | -0.000718 ± 0.00075 | 1.013 ± 0.0058 | 1.08 ± 0.035 | 0.989 ± 0.0095 | -6.33e-05 ± 0.0017 |
| CCOc1ccc(Cc2cc([C@@H]3O[C@H](CO)[C@@H](O)[C@H](O)[C@H]3O)ccc2Cl)cc1 [Dapagliflozin] | 1.01 ± 0.016 | 1.02 ± 0.026 | 1.02 ± 0.015 | 1.04 ± 0.017 | 1.001 ± 0.0081 | 1 ± 0.011 |
| CNC(=O)[C@H]1O[C@@H](n2cnc3c(N)ncnc32)[C@H](O)[C@@H]1O [5'-N-Methyl carboxamidoadenosine] | 0.982 ± 0.02 | 0.972 ± 0.015 | 0.988 ± 0.013 | 0.961 ± 0.0028 | 0.9893 ± 0.0078 | 0.976 ± 0.0053 |
| O=C(O)/C(=C\c1c(C(=O)O)[nH]c2cc(Cl)cc(Cl)c12)c1ccccc1 | 1.02 ± 0.015 | 1.06 ± 0.017 | 1.017 ± 0.0058 | 1.08 ± 0.081 | 0.995 ± 0.002 | 1.013 ± 0.0058 |
| C/C=C1\NC(=O)[C@H]2CSSCC/C=C/[C@H](CC(=O)N[C@H](C(C)C)C(=O)N2)OC(=O)[C@H](C(C)C)NC1=O [Depsipeptide] | 6.37e-05 ± 0.001 | 1.05 ± 0.02 | 0.00143 ± 0.00036 | 1.027 ± 0.0058 | 0.00028 ± 0.00044 | 1.01 |
| C/C=C1\NC(=O)[C@H]2CSSCC/C=C/[C@H](CC(=O)N[C@H](C(C)C)C(=O)N2)OC(=O)[C@H](C(C)C)NC1=O [Romidepsin] | 1.005 ± 0.0092 | 1.02 ± 0.011 | 1.007 ± 0.0058 | 1.02 ± 0.015 | 0.9903 ± 0.0045 | 0.979 ± 0.019 |
| C/C=C1\NC(=O)[C@H]2CSSCC/C=C/[C@H](CC(=O)N[C@H](C(C)C)C(=O)N2)OC(=O)[C@H](C(C)C)NC1=O [Romidepsin (FK228, Depsipeptide)] | 0.00704 ± 0.0021 | 0.000455 ± 0.00053 | 0.00593 ± 0.0021 | 0.000393 ± 0.00068 | 0.00559 ± 0.0012 | 2.1e-05 ± 0.00023 |
| O=C(O)C1CCCNC1 (racemic) [(±)-Nipecotic acid] | 0.9947 ± 0.005 | 1.01 ± 0.014 | 1.02 ± 0.059 | 1.02 ± 0.021 | 1 ± 0.01 | 1.013 ± 0.0058 |
| CN(C)CCSSCCNC(=O)C1CCN(C(=O)CSc2ccc(Cl)cc2)CC1 | 1.01 ± 0.01 | 1.04 ± 0.015 | 1.027 ± 0.0058 | 1.05 ± 0.01 | 0.9967 ± 0.0035 | 0.9967 ± 0.0042 |
| N[C@@H](Cc1c[nH]cn1)C(=O)O [L-Histidine hydrochloride] | 1.017 ± 0.0058 | 0.996 ± 0.012 | 1 ± 0.014 | 1.02 ± 0.01 | 0.9973 ± 0.0038 | 0.9973 ± 0.0046 |
| O=C(O)c1ccnc(C(=O)O)c1 [2,4-Pyridinedicarboxylic Acid] | 1 ± 0.022 | 0.999 ± 0.045 | 0.996 ± 0.021 | 1.01 ± 0.024 | 0.996 ± 0.015 | 0.999 ± 0.015 |
| CN=c1nc(-c2ccccc2)n(-c2ccccc2)s1 | 1.003 ± 0.0058 | 1.04 ± 0.031 | 0.832 ± 0.33 | 1.02 ± 0.01 | 1.01 | 1.017 ± 0.0058 |
| O=C1Nc2ccc(I)cc2C1=Cc1cc(Br)c(O)c(Br)c1 | 1.047 ± 0.0058 | 1.113 ± 0.0058 | 1.04 ± 0.01 | 1.08 ± 0.021 | 1.02 ± 0.01 | 1.043 ± 0.0058 |
| Cc1nc(N=Nc2cc([N+](=O)[O-])ccc2Cl)c(COP(=O)(O)O)c(C=O)c1O [MRS 2211 sodium salt hydrate] | 1.003 ± 0.0061 | 1.023 ± 0.0058 | 0.9933 ± 0.0099 | 0.995 ± 0.036 | 1.01 ± 0.013 | 1.006 ± 0.0075 |
| Cc1c2oc3c(C)ccc(C(=O)N[C@@H]4C(=O)N[C@H](C(C)C)C(=O)N5CCC[C@H]5C(=O)N(C)CC(=O)N(C)[C@@H](C(C)C)C(=O)O[C@@H]4C)c3nc-2c(C(=O)N[C@@H]2C(=O)N[C@H](C(C)C)C(=O)N3CCC[C@H]3C(=O)N(C)CC(=O)N(C)[C@@H](C(C)C)C(=O)O[C@@H]2C)c(N)c1=O [Dactinomycin] | 0.0161 ± 0.0015 | 0.0688 ± 0.0039 | 0.0397 ± 0.0056 | 0.183 ± 0.016 | 0.0046 ± 0.00021 | 0.0187 ± 0.0011 |
| COc1cc2c(cc1OC)-c1c/c(=N\c3c(C)cc(C)cc3C)n(C)c(=O)n1CC2 [Trequinsin hydrochloride] | 1.03 ± 0.015 | 1.02 ± 0.022 | 0.908 ± 0.2 | 1.033 ± 0.0058 | 1.023 ± 0.0058 | 1.05 ± 0.035 |
| CC(Cc1ccccc1)Nc1ncnc2c1ncn2C1OC(CO)C(O)C1O (stereo not drawn) [R(-)-N6-(2-Phenylisopropyl)adenosine] | 0.998 ± 0.002 | 1.01 ± 0.018 | 0.9997 ± 0.0096 | 1.03 ± 0.031 | 1.013 ± 0.0058 | 1.02 ± 0.017 |
| CC(=O)NC(C(=O)O)C(C)(C)SN=O (configuration not stated) [S-Nitroso-N-acetylpenicillamine] | 0.998 ± 0.014 | 1 ± 0.026 | 1.01 ± 0.011 | 0.987 ± 0.023 | 0.9937 ± 0.0011 | 0.9943 ± 0.0055 |
